Source: PubChem BioAssay (National Center for Advancing Translational Sciences (NCATS))
This is a sample that favours compounds with a hit; in the whole collection about 2.4% have one here.
D2 ag-1 – agonists of human D2 dopamine receptor (beta-arrestin); P14416; DiscoveRx PathHunter D2 beta-arrestin, luminescence, 90 min; 100% = 57 uM dopamine signal; activation, % (test concentration not listed); 0.084% of 360,000 active; in the data active = activation above about 40%; inconclusive = between about 15% and that limit
Target sequence (P14416 whole entry, looked up): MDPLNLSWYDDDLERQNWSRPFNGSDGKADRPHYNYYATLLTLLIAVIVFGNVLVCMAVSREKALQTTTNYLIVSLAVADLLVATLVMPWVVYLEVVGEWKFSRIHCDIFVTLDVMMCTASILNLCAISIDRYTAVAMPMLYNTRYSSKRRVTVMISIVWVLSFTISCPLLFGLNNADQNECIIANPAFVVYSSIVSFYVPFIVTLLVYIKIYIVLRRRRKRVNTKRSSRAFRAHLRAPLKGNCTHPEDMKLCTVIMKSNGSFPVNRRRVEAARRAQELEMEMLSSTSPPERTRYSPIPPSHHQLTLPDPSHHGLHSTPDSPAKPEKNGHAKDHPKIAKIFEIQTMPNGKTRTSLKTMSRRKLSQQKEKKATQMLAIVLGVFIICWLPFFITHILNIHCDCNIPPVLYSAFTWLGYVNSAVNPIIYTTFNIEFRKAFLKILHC
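DiscoveRx PathHunter D2 beta-arrestin cells (2,100/well) attached overnight, then compound-stimulated 90 min at 37 C in HBSS/10 mM HEPES/0.1% Tween-20 buffer; beta-galactosidase complementation read by luminescence after 1 h at ambient temperature. Dopamine 57 uM final (EC100) as control.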
D2 antag – D2 dopamine receptor (human) antagonism. P14416. HEK293 TREx D2 cells, calcium flux, dopamine EC80. inhibition, % at 10 µM. 2% of 340,000 active; in the data active = inhibition above about 30%; inactive = below that, where a call was filed
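Calcium flux kinetic readout in an inducible HEK293 TREx D2 line plated overnight at 30 C. After 180 s compound exposure, an EC80 dopamine challenge follows with another 180 s kinetic read to detect antagonism.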
D2 ag-2 – agonists of human D2 dopamine receptor; HEK293 T-REx D2 cells, calcium flux agonist mode; activation, % at 2 µM; 0.53% of 340,000 active; AID 485358;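 active = activation over 3 SD above normal in the single-dose calcium agonist read, cut at about 30% in these data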
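Tetracycline-induced HEK293 T-REx cells with force-coupled D2 receptor, plated overnight at 30 C, loaded with no-wash calcium dye. After a 10 s baseline, compound was pin-added and calcium flux read kinetically for 180 s; calcium rises flagged agonists.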
D2 PAM-1 – positive allosteric modulators of human D2 dopamine receptor; P14416; HEK293 T-REx D2, calcium flux, EC20 dopamine potentiation; potentiation, % at 10 µM; 0.34% of 340,000 active;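 active = potentiation over 3 SD above the plate norm, cut at about 30% in these data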
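Potentiation of an EC20 dopamine calcium response measured kinetically over 180 s, after a preceding 180 s compound-only read flagging agonists. Cells: inducible Hek293 Trex D2 line, 4000/well, cultured overnight at 30 C before dye loading.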
D2 PAM-2 – potentiates the human D2 dopamine receptor allosterically. 0.23% of 360,000 active. potentiation, % (concentration not given with the values). DiscoveRx D2 beta-arrestin cells, luminescence, 90 min; 100% = 57 uM dopamine signal. AID 624464; in the data active = potentiation above about 50%; inconclusive = mostly about 30% to 49%
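PathHunter D2 cells, attached overnight at 37 deg C, received compound in DMSO plus dopamine at EC20 (50 nM final) for 90 min at 37 deg C. Beta-arrestin recruitment was read as luminescence after 1 h with detection reagent at ambient temperature.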
A number is an active result; - = inactive; ? = inconclusive; . = no result given.

SMILES	D2 ag-1	D2 antag	D2 ag-2	D2 PAM-1	D2 PAM-2
Cc1cc2cc(CN(Cc3ccc4c(c3)OCO4)Cc3nnnn3C3CCCC3)c(=O)[nH]c2cc1C	-	-	-	-	-
COc1cccc(CNC(=O)c2cccc(-n3c(C)nc4cccnc43)c2)c1OC	.	.	-	-	.
O=C(c1ccc2c(=O)n(CCc3ccccc3)c(=O)[nH]c2c1)N1CCN(c2ccc(F)cc2)CC1	-	-	-	-	-
CCOC(=O)C1CCCN(Cc2nc(Cc3cccc(F)c3)no2)C1 (stereo not drawn)	-	-	-	-	-
Cc1[nH]n2c(=O)c3c(nc2c1-c1ccccc1)CCC3	-	36	-	-	-
COc1ccc(S(=O)(=O)N(CC(=O)NCc2ccncc2)c2ccc(C)cc2)cc1Br	-	33	-	-	-
COc1ccc(N2CCN(S(=O)(=O)c3ccc(CC(C)C)cc3)CC2)cc1	.	.	.	-	.
C=CCc1ccc(OCC(O)CN2CCC(Cc3ccccc3)CC2)c(OC)c1 (stereo not drawn)	-	41	-	-	-
O=C(Cc1ccc(F)cc1)Nc1nnc2n1CCS2	.	.	-	-	.
CCc1ccc(NC(=O)C(=O)NNC(=O)c2ccc(OC)cc2)cc1	-	43.0	-	-	-
CN(C)CCn1cnc2c(c1=N)C(c1ccccc1)c1ccc3ccccc3c1O2 (stereo not drawn)	-	61.8	-	-	-
O=C(CSc1nccn1Cc1ccc(F)cc1)NCc1ccco1	.	.	-	-	.
O=C(CN(c1ccc(Cl)c(C(F)(F)F)c1)S(=O)(=O)c1ccccc1)N1CCc2ccccc2C1	.	.	-	-	.
O=c1nc(/C=C/c2ccccc2C(F)(F)F)cc(C(F)(F)F)[nH]1	-	32	-	-	-
CC1Cc2nc(SCC(=O)OCc3ccccc3)n(C)c(=O)c2S1 (stereo not drawn)	-	-	-	35	-
COc1ccc(CCC(C)N2CCC(Oc3ccc(C(=O)N4CCCC4)cc3)CC2)cc1 (stereo not drawn)	-	30	-	-	-
CN(C)S(=O)(=O)c1cccc(C(=O)NCc2ccco2)c1	-	-	-	-	-
O=c1[nH]c(SCc2ccc(F)cc2)nc2c1CCCC2	.	.	-	-	.
Cc1ccc(NC(=O)Nc2nc(-c3ccc(C)s3)cs2)cc1	-	-	-	45	-
CC(C)Cc1ccc(C(C)C(=O)Nc2ccc(O)cc2)cc1 (stereo not drawn)	-	39	-	-	-
Cc1cc(C)nc(NNS(=O)(=O)c2ccc(Cl)cc2)n1	-	.	.	.	-
COc1ccccc1C(=O)COC(=O)Cc1n[nH]c(=O)c2ccccc12	-	.	.	-	-
COc1ccc2nc(NC(=O)C3CC(=O)N(c4ccccc4)C3)sc2c1 (stereo not drawn)	-	31.2	-	-	-
Cc1nc2ccccc2n1CCc1nc2c3ccccc3nc(SCc3cccc(F)c3)n2n1	.	.	-	-	.
COc1ccc2c(c1)C1=NN(/C(C)=C/C(C)=O)C(c3ccc(F)cc3)C1CC2 (stereo not drawn)	-	-	-	-	51.4
SMILES	D2 ag-1	D2 antag	D2 ag-2	D2 PAM-1	D2 PAM-2
O=S(=O)(c1ccccc1)N1CCN(S(=O)(=O)N2CCCCC2)CC1	-	38	-	-	-
O=C1c2cccnc2C(Nc2ccc(S(=O)(=O)N3CCCCC3)cc2)N1Cc1ccccc1 (stereo not drawn)	-	-	-	33	-
COc1ccc(CNCc2ccco2)cc1OCc1ccccc1	-	37.4	-	-	-
C=C1C(=O)C=C[C@]2(C)C[C@@H]3OC(=O)[C@](C)(O)[C@H]3C[C@@H]12	-	37	-	-	-
Cc1cccnc1NC(=O)CSc1ccc2c(c1)OCCO2	-	32	-	-	-
CS(=O)(=O)N(CCc1ccccc1)CC(=O)N1CCN(Cc2ccc3c(c2)OCO3)CC1	-	43.5	-	-	-
Cc1ccc(NC(=O)Nc2cc(S(=O)(=O)N(C)C)ccc2C)cc1	-	37	-	-	-
COc1ccc(CCNC(=O)Cn2c(C)c3cnn(-c4ccccc4)c(=O)c3c2C)cc1OC	.	.	-	-	.
CC(=O)N1c2ccc(S(=O)(=O)N(C)CC(=O)NC3CCCCC3C)cc2CC1C (stereo not drawn)	-	-	-	42	-
COC(=O)CSc1nnc(-c2cccc(O)c2)o1	.	.	-	-	.
COCCNCCOc1ccccc1-c1ccccc1	-	-	-	-	-
COc1ccc(C2OC[C@H]3O[C@H](O)[C@H](NC(C)=O)[C@@H](O)[C@@H]3O2)cc1 (stereo partly drawn)	-	53	-	-	-
COc1ccccc1CC(NC(C)=O)C(=O)N1CCN(C(=O)c2cccs2)CC1 (stereo not drawn)	-	-	-	-	-
Cc1ccc(CSCCNC(=O)CSCc2ccc([N+](=O)[O-])cc2)cc1	-	32	-	-	-
COc1ccccc1C(=O)NC1CC2CCCC(C1)N2Cc1ccccc1 (stereo not drawn)	-	.	.	.	-
Cc1ccc(C(=O)NCC(c2ccc3c(c2)OCO3)N2CCN(C)CC2)cc1C (stereo not drawn)	.	.	-	-	.
COc1ccc(NC(=O)NCCN2CCN(c3cc(OC)ccc3OC)CC2)cc1	-	-	-	-	-
Cc1ccc(NC(=O)CN(C)C(=O)COc2cc(F)ccc2[N+](=O)[O-])cc1	-	62	-	-	-
O=S(=O)(/C=C/c1ccccc1)Nc1ccc2c(c1)OCO2	-	34	-	-	-
CCOc1cccc2sc(Cl)nc12	-	-	-	-	-
O=C(N1CCCCC1)N1CCN(S(=O)(=O)c2ccccc2)CC1	-	-	-	70	-
Cc1[nH]c2ccccc2c1C1C(c2ccccc2)=NN=C(C(C)C)N1O (stereo not drawn)	-	-	-	31	-
CCC(=O)N1CCc2cc(S(=O)(=O)CCC(=O)NC3CCCCC3)ccc21	-	-	-	-	-
COc1cc(NC(=O)COCc2cc(-c3ccc4c(c3)OCO4)on2)cc(OC)c1	.	.	-	-	.
CC1CCN(CCCCOc2ccccc2F)CC1	-	82	-	-	-
SMILES	D2 ag-1	D2 antag	D2 ag-2	D2 PAM-1	D2 PAM-2
CC(C)c1ccc(NS(=O)(=O)c2ccc3[nH]cc(C(=O)N4CCCC4)c(=O)c3c2)cc1	.	.	-	-	.
COCCn1c(=O)[nH]c2cc(C(=O)NCCN3CCN(c4ccccc4F)CC3)ccc2c1=O	?	96	83	-	-
Cc1ccc(NC(=O)C2CCCN(c3cnccn3)C2)cc1Cl (stereo not drawn)	.	.	-	-	.
C=C1CC(C)OC(c2ccccc2OCC(O)CN2CCCCC2)C1 (stereo not drawn)	-	65	-	-	-
O=C(O)c1ccccc1NC(=O)c1cc2ccccc2oc1=O	-	-	-	-	51
COc1ccc(-n2nc3cc(C)c(NC(=O)c4ccc(-c5ccc(Cl)cc5)o4)cc3n2)cc1	.	.	-	-	.
CNC(=O)c1nnc(Cc2ccc(F)cc2)o1	-	58.1	-	-	-
